Assay [1] addresses Transcription factor E2F1 (Homo sapiens) (UniProt Q01094). As to the kind of experiment: ATG_E2F_CIS: Attagene CIS-FACTORIAL HepG2 Assay for human E2F Transcription Factor 1 (AID 2282935). The note with it: HepG2 Attagene cis-reporter, E2F reporter RNA transcripts; actives raise or lower the signal. The procedure, abridged:
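First, HepG2 cells were transfected with reporter transcription units. Next, they were dosed for 24 h. Then RNA was isolated, converted to cDNA, PCR-amplified, FAM-labeled, HpaI-digested and analyzed by capillary electrophoresis.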

A short description of assay [2]: ATG_E_Box_CIS: Attagene CIS-FACTORIAL HepG2 Assay for human Enhancer Box (E-box) (AID 2282936). The note with it: HepG2 E-box cis-reporter transcription, actives raise or lower the signal. The method in brief: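 Endogenous transcription factor activity was sensed in human HepG2 liver cells through transfected cis-promoter reporter units. After 24 h of dosing, total RNA was reverse-transcribed and reporter cDNA resolved by capillary electrophoresis.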

Assay [3] in a line: ATG_M_61_CIS: Attagene CIS-FACTORIAL HepG2 Assay for M61 Transcription Factor (Internal Marker) (AID 2282937). The note with it: HepG2 Attagene CIS-FACTORIAL M61 internal marker reporter; actives raise or lower the signal. The procedure, abridged:
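Endogenous transcription factor activity in HepG2 is read through transiently transfected cis-element reporter units. After 24 h dosing, RNA undergoes reverse transcription, PCR and primer extension with 6-FAM before capillary electrophoresis; DMSO-referenced bidirectional fit.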

Assay [4] in a line: ATG_EGR_CIS: Attagene CIS-FACTORIAL HepG2 Assay for human Early Growth Response 1 (EGR1) (AID 2282938). The note with it: HepG2 Attagene CIS-FACTORIAL EGR reporter mRNA; actives raise or lower the signal. The method in brief:
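Activity is taken as induction or loss of reporter mRNA versus DMSO, fitted bidirectionally. Transcripts from cis-regulated reporter units in transiently transfected HepG2 were measured after 24 h by RT-PCR with capillary electrophoresis.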

Assay [5] in a line: ATG_M_19_CIS: Attagene CIS-FACTORIAL HepG2 Assay for M19 Transcription Factor (Internal Marker) (AID 2282939). The note with it: HepG2 Attagene CIS-FACTORIAL M19 internal marker reporter; actives raise or lower the signal. The procedure, abridged: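 Internal marker readout, fitted in both directions against DMSO, from HepG2 cells carrying transfected cis-element reporter constructs; RT-PCR and capillary electrophoresis of reporter mRNA after 24 h exposure.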

Assay [6] can be described thus: ATG_ERE_CIS: Attagene CIS-FACTORIAL HepG2 Assay for Estrogen Response Element (ERE) (AID 2282940). The note with it: HepG2 ERE cis-reporter, Attagene RNA transcript; actives raise or lower the signal. The procedure, abridged:
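After 24 h compound treatment, RNA from transfected HepG2 cells was reverse-transcribed, reporter cDNA PCR-amplified, FAM-labelled, HpaI-cut and resolved by capillary electrophoresis. ERE-driven cis reporter transcripts reflect endogenous factors; gain or loss scored against DMSO.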

Assay [7] is described as follows: ATG_Ets_CIS: Attagene CIS-FACTORIAL HepG2 Assay for human Erythroblast Transformation Specific (ETS) (AID 2282941). The note with it: HepG2 ETS cis-reporter transcription, actives raise or lower the signal. The method in brief:
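Multiplexed reporter transcript profiling: HepG2, 24 h treatment, total RNA to cDNA, PCR, 6-FAM labelling, HpaI cut, capillary electrophoresis. Gain- or loss-of-signal fitted against DMSO.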

Assay [8] has as its target Hepatocyte nuclear factor 3-beta (Homo sapiens) (UniProt Q9Y261). As to the kind of experiment: ATG_FoxA2_CIS: Attagene CIS-FACTORIAL HepG2 Assay for human Forkhead box A2 (FOXA2) (AID 2282942). The note with it: HepG2 cis-reporter transcription factor activity, 24 h; actives raise or lower the signal. The procedure, abridged:
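Reporter transcript induction is measured by fluorescence after capillary electrophoresis of RT-PCR products from HepG2 cells exposed 24 h. Cis-regulated reporter units report endogenous factor activity; curves fitted both directions against DMSO.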

A short description of assay [9]: ATG_FoxO_CIS: Attagene CIS-FACTORIAL HepG2 Assay for human Forkhead box O (FoxO) (AID 2282943). The note with it: HepG2 Attagene cis-reporter, FoxO element, mRNA; actives raise or lower the signal. The method in brief:
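Values reflect reporter mRNA induction or loss in HepG2 cells 24 h post-dosing, fitted bidirectionally with DMSO as negative control and baseline. Detection used RT-PCR and fluorescence capillary electrophoresis.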

The nature of assay [10]: ATG_GATA_CIS: Attagene CIS-FACTORIAL HepG2 Assay for human GATA Binding Protein (AID 2282944). The note with it: HepG2 GATA cis-element reporter, Attagene multiplex mRNA; actives raise or lower the signal. The method in brief: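 Reporter transcripts from a GATA cis-regulated unit, among multiplexed reporters in transfected HepG2 cells, were measured by RT-PCR with capillary electrophoresis after 24 h dosing. Induction or loss scored relative to DMSO.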

The nature of assay [11]: ATG_GLI_CIS: Attagene CIS-FACTORIAL HepG2 Assay for human Zinc Finger Protein GLI1 (AID 2282945). The note with it: HepG2, Attagene cis-factorial reporter mRNA, GLI element; actives raise or lower the signal. The procedure, abridged:
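HepG2 cells transiently transfected with cis-promoter multiplexed reporter units report endogenous transcription factor activity. After 24 h chemical exposure, reporter mRNA was quantified by RT-PCR, 6-FAM labelling, HpaI digestion and capillary electrophoresis, with bidirectional fitting against DMSO.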

The nature of assay [12]: ATG_GRE_CIS: Attagene CIS-FACTORIAL HepG2 Assay for human Glucocorticoid Response Elements (GRE) (AID 2282947). The note with it: HepG2 GRE cis-reporter, Attagene multiplex mRNA; actives raise or lower the signal. The method in brief: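 Cells (HepG2) bearing transfected cis-promoter reporter transcription units were treated with chemical for 24 hours. Reporter mRNA was measured via RT-PCR with capillary electrophoresis, and activity was fitted in both directions relative to DMSO.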

Assay [13] in a line: ATG_ISRE_CIS: Attagene CIS-FACTORIAL HepG2 Assay for human Interferon Regulatory Factor 1 (IRF1) binding to an Interferon-Stimulated Response Element (ISRE) (AID 2282948). The note with it: HepG2 ISRE cis-reporter (Attagene), mRNA transcription readout; actives raise or lower the signal. The procedure, abridged:
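Signal reflects induction or loss of ISRE-linked reporter mRNA in transiently transfected HepG2 cells after a 24 h treatment, detected by fluorescent RT-PCR fragments on capillary electrophoresis and normalised to DMSO.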

A short description of assay [14]: ATG_M_32_CIS: Attagene CIS-FACTORIAL HepG2 Assay for M32 Transcription Factor (Internal Marker) (AID 2282949).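 Note: background control marker of the multiplexed CIS panel rather than a real target.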 The note with it: HepG2 Attagene cis-factorial M32 reporter, mRNA; actives raise or lower the signal. The procedure, abridged: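 HepG2 human liver cells transiently transfected with cis-promoter-driven multiple reporter transcription units, dosed 24 h. Reporter mRNA quantified by RT-PCR, FAM-labelled primer extension, HpaI digest and capillary electrophoresis; bidirectional fit versus DMSO baseline.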

Assay [15] can be described thus: ATG_M_06_CIS: Attagene CIS-FACTORIAL HepG2 Assay for M06 Transcription Factor (Internal Marker) (AID 2282950). The note with it: HepG2 Attagene CIS-FACTORIAL M06 internal marker reporter; actives raise or lower the signal. The method in brief: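 Serves as a background control readout. Transfected HepG2 exposed to compounds for 24 h, then reporter transcripts quantified by fluorescent RT-PCR and capillary electrophoresis. Both directions fitted against DMSO baseline.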

Assay [16] addresses Hypoxia-inducible factor 1-alpha (Homo sapiens) (UniProt Q16665). As to the kind of experiment: ATG_HIF1a_CIS: Attagene CIS-FACTORIAL HepG2 Assay for human Hypoxia Inducible Factor 1 (HIF1A) (AID 2282951). The note with it: HepG2 Attagene cis-factorial HIF1a reporter transcription; actives raise or lower the signal. The procedure, abridged: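 Fluorescence intensity of capillary-separated, 6-FAM-labelled reporter amplicons gives mRNA induction in HepG2 cells carrying transfected cis-promoter reporter units; cells exposed 24 h, responses fitted up or down from DMSO.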

Assay [17] concerns the target Hepatocyte nuclear factor 6 (Homo sapiens) (UniProt Q9UBC0). The experiment in a line: ATG_HNF6_CIS: Attagene CIS-FACTORIAL HepG2 Assay for human Hepatocyte Nuclear Factor 6 (HNF6) (AID 2282952). The note with it: HepG2 Attagene cis-factorial HNF6 reporter transcription; actives raise or lower the signal. The method in brief:
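Endogenous factor activity read in transiently transfected HepG2 via promoter-regulated reporter transcripts. RNA harvested 24 h post-dosing, reverse-transcribed, PCR-amplified, FAM-labelled, HpaI-digested and resolved by capillary electrophoresis; fitted in both directions against DMSO.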

The target of assay [18] is Heat shock factor protein 1 (Homo sapiens) (UniProt Q00613). As to the kind of experiment: ATG_HSE_CIS: Attagene CIS-FACTORIAL HepG2 Assay for human Heat Shock Transcription Factor 1 (HSE) (AID 2282953). The note with it: HepG2 HSE cis-reporter, Attagene RNA transcription; actives raise or lower the signal. The method in brief: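 Endogenous transcription factor activity in transiently transfected HepG2, read as reporter mRNA by RT-PCR with fluorescent capillary electrophoresis after 24 h. Gain or loss of signal fitted versus DMSO baseline.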

Assay [19] can be described thus: ATG_MRE_CIS: Attagene CIS-FACTORIAL HepG2 Assay for human Metal Responsive Element (MRE) (AID 2282954). The note with it: HepG2 MRE cis-reporter transcription, Attagene multiplex; actives raise or lower the signal. The procedure, abridged:
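Cells were transfected with cis-promoter reporter transcription units, then dosed for 24 h. RNA was reverse-transcribed, amplified, fluorescently labelled and resolved by capillary electrophoresis, and activity was fitted in both directions relative to DMSO.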

The target of assay [20] is Bile acid receptor (Homo sapiens) (UniProt Q96RI1). The experiment in a line: ATG_IR1_CIS: Attagene CIS-FACTORIAL HepG2 Assay for human Nuclear Receptor Subfamily 1 Group H Member 4 (NR1H4), IR1 submotif (AID 2282946). The note with it: IR1 reporter transcription, actives raise or lower the signal. The procedure, abridged:
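Readout: reporter transcript levels by RT-PCR with fluorescent capillary electrophoresis, from HepG2 cells transiently transfected with multiplexed cis-regulated reporters and dosed 24 h. Gain- or loss-of-signal fitted versus DMSO negative control.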

Calls of active or inactive are those of the source. Rule for the calls: active = hit-call score of the fitted dose curve at least 0.9, where 1 is the maximum; inactive = score below 0.9.

Chain of Transcription factor E2F1 (Homo sapiens) (Q01094 whole entry, looked up): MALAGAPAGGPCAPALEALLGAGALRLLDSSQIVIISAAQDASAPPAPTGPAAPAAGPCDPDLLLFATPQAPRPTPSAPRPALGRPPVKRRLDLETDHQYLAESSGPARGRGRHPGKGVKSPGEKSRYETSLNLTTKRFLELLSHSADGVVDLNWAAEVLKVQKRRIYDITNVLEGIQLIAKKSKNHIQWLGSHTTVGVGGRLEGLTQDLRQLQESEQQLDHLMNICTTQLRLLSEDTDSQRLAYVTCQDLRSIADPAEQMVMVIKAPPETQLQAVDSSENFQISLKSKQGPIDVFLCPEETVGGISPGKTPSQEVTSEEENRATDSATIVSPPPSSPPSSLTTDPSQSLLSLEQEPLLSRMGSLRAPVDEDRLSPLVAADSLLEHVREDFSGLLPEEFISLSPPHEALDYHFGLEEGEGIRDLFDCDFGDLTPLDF
Chain of Heat shock factor protein 1 (Homo sapiens) (Q00613 whole entry, looked up): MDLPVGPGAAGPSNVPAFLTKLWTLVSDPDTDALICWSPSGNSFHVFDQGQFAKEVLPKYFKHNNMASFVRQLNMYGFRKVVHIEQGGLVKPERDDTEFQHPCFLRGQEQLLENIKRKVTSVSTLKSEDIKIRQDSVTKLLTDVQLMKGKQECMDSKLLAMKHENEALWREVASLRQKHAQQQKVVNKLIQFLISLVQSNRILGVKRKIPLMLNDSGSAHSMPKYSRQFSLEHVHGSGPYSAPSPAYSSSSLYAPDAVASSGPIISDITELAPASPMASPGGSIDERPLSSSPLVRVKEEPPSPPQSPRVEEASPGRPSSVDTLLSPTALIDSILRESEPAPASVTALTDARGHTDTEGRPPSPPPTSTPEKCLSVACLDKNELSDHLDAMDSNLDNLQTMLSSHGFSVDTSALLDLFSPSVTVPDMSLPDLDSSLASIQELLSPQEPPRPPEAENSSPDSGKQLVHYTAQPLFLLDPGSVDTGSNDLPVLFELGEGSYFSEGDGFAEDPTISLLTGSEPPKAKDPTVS
Chain of Hepatocyte nuclear factor 6 (Homo sapiens) (Q9UBC0 whole entry, looked up): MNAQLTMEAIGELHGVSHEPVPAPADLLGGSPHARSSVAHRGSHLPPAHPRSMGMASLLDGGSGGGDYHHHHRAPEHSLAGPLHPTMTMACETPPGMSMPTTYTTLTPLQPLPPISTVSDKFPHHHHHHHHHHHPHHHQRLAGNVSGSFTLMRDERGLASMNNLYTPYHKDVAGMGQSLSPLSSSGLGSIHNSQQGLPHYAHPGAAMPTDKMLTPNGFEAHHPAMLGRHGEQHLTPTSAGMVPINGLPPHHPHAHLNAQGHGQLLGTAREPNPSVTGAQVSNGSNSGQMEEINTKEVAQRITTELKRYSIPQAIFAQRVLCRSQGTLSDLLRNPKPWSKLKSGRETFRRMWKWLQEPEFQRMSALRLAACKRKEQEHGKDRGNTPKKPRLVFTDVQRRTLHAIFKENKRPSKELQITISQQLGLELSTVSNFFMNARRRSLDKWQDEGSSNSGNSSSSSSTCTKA
Chain of Hypoxia-inducible factor 1-alpha (Homo sapiens) (Q16665 whole entry, looked up): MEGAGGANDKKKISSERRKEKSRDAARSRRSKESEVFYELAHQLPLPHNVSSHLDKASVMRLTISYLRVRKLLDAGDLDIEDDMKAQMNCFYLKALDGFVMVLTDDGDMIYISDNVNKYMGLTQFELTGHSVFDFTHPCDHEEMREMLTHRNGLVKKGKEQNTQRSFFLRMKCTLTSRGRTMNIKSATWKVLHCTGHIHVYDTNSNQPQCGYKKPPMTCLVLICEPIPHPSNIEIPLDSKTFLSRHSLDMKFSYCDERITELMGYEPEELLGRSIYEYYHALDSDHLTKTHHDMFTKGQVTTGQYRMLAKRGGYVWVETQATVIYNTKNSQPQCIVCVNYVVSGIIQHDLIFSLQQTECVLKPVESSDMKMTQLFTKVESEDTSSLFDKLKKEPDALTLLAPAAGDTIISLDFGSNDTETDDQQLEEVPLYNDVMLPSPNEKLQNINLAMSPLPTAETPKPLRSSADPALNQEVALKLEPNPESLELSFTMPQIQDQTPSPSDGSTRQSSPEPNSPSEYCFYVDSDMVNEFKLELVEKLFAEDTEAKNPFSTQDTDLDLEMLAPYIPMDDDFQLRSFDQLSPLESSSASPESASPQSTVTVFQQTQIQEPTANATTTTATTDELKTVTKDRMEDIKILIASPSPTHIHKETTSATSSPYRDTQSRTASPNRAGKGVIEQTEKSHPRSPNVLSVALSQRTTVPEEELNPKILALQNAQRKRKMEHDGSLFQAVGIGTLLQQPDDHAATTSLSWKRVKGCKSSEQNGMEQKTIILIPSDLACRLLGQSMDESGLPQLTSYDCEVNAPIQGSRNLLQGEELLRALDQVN
Chain of Hepatocyte nuclear factor 3-beta (Homo sapiens) (Q9Y261 whole entry, looked up): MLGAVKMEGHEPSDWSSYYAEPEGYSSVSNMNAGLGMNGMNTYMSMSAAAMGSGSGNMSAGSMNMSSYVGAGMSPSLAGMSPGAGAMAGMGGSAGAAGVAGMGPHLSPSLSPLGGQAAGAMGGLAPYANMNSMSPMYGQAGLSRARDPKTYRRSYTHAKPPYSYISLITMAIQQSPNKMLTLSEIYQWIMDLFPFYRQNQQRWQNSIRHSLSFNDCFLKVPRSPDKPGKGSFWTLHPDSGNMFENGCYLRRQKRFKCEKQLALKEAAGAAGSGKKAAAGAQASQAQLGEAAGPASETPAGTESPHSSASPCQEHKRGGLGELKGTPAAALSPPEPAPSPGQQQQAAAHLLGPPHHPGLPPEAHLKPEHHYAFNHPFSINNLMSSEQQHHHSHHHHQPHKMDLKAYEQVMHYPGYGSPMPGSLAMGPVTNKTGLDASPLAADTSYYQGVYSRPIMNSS
Chain of Bile acid receptor (Homo sapiens) (Q96RI1 whole entry, looked up): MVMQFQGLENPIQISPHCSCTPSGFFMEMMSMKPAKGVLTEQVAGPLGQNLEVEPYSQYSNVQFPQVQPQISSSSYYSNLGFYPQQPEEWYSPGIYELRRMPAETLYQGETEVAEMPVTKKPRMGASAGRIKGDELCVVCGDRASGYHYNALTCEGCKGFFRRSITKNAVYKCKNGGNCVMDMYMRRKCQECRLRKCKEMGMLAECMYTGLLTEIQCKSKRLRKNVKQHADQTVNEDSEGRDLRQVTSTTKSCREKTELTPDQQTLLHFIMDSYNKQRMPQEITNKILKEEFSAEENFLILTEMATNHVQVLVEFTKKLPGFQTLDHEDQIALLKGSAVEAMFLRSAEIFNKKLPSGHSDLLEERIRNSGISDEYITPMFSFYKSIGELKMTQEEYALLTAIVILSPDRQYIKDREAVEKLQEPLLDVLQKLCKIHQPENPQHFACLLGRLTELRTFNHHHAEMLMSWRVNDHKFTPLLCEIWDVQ

What is called AC50 is the concentration at which the activity in the assay is half-maximal. Turning to `CCN(CC)c1nc(C)cc(OP(=S)(OC)OC)n1`, the compound was classed as inactive in [1], in assay [2], in assay [3], in [5], in [7] and in assay [8]. Further, the compound was classed as inactive in [9], in assay [10], in [11], in assay [12], in assay [13] and in [14]. Further, the outcome in assay [15], in assay [17] and in assay [18] was inactive. The AC50 in [4] was 50 µM (active); in assay [6] it was 12.7 µM (active); in assay [16], 50 µM (active); in [19] it was 50 µM (active).

Consider `CCCN(CC)CC1COC2(CCC(C(C)(C)C)CC2)O1` (stereo not drawn), for which the outcome in assay [1], in [2], in [3], in assay [5], in assay [6] and in assay [7] was inactive. The compound was classed as inactive in assay [9], in assay [10], in assay [11], in assay [12], in assay [13] and in assay [14]. For the same compound, the call in [15] was inactive. In addition, the AC50 is 15 µM (active) in assay [4]; 16.9 µM (active) in assay [8]; 22.7 µM (active) in [16]; 50 µM (active) in assay [17]; 60.3 µM (active) in assay [18]; 50 µM (active) in [19].

Consider `COP(=S)(OC)Oc1ccc([N+](=O)[O-])c(C)c1`, for which the outcome in assay [1], in assay [2], in assay [3], in assay [5], in [7] and in [8] was inactive. Also, the outcome in assay [9], in [10], in assay [11], in assay [20], in assay [12] and in assay [13] was inactive. Moreover, the compound was called inactive in assay [14], in assay [15], in [16], in assay [17] and in [18]. Moreover, the results for the AC50 in assay [4], in assay [6] and in assay [19] were 28.9 µM (active), 13.7 µM (active) and 50 µM (active), respectively.

For the origin of these results see PubChem BioAssay (EPA / NIEHS).
